# Biological target: T1, GST-Ap-NF-kB RHD (Exaiptasia pallida (Aiptasia), UniProt A0A913YAJ5 2-422)
# T1 sequence: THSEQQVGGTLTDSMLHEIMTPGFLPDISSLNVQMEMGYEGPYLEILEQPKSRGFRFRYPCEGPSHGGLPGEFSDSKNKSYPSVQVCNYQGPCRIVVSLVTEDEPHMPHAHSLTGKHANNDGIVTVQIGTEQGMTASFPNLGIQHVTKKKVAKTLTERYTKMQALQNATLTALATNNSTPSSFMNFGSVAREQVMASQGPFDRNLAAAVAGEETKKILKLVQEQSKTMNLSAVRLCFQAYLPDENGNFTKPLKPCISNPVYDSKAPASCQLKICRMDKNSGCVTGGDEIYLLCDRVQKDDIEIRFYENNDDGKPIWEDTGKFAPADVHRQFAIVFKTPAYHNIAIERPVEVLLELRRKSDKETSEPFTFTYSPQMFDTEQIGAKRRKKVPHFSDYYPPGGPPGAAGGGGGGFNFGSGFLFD
# Experiment: protein-binding microarray (PBM); PBM: ~300 nM protein, 6 mM HEPES pH 7.8, 80 mM KCl, 0.5 mM EDTA, 0.5 mM EGTA, 6% glycerol, 35 ng/ul poly-dIdC, 1% milk, 1 h, room temperature; Ap Aiptasia and Nv Nematostella (sea anemones) / Co Capsaspora / Aq Amphimedon (sponge) / Dm Drosophila / Hu human; RHD is the Rel homology domain; high values mean tight binding
# Details: dsDNA, one strand shown
row,Sequence,binding signal [z-score]
1,CCGATTAACATCAAGGGCTTCCCTGATGTTAATCGGGTCTTGATTCGCTTGACGCTGCTG,1.53
2,CCGATTAACATCAATATTTCCCATGATGTTAATCGGGTCTTGATTCGCTTGACGCTGCTG,2.29
3,CCGATTAACATCAAAAACACCCCTGATGTTAATCGGGTCTTGATTCGCTTGACGCTGCTG,4.85
4,CCGATTAACATCAGAGAAGTCCCTGATGTTAATCGGGTCTTGATTCGCTTGACGCTGCTG,5.7
5,CCGATTAACATCAAAATAATCCCTGATGTTAATCGGGTCTTGATTCGCTTGACGCTGCTG,6.46
6,CCGATTAACATCAGGATAATCCCTGATGTTAATCGGGTCTTGATTCGCTTGACGCTGCTG,4.74
7,CCGATTAACATCAGGAGAATCCCTGATGTTAATCGGGTCTTGATTCGCTTGACGCTGCTG,2.6
8,CCGATTAACATCAGGGGAAGGGATGATGTTAATCGGGTCTTGATTCGCTTGACGCTGCTG,4.77
9,CCGATTAACATCAGGGACCGCCCTGATGTTAATCGGGTCTTGATTCGCTTGACGCTGCTG,4.16
10,CCGATTAACATCAGGAAGACCCCTGATGTTAATCGGGTCTTGATTCGCTTGACGCTGCTG,3.9
11,CCGATTAACATCAGGGATCCCCATGATGTTAATCGGGTCTTGATTCGCTTGACGCTGCTG,7.26
12,CCGATTAACATCACACCACCCCCTGATGTTAATCGGGTCTTGATTCGCTTGACGCTGCTG,3.79
13,CCGATTAACATCAAGGGTTTTCCTGATGTTAATCGGGTCTTGATTCGCTTGACGCTGCTG,3.57
14,CCGATTAACATCAGGGACAGCCCTGATGTTAATCGGGTCTTGATTCGCTTGACGCTGCTG,3.43
15,CCGATTAACATCACGAGTTTCCCTGATGTTAATCGGGTCTTGATTCGCTTGACGCTGCTG,3.04
16,CCGATTAACATCAGGAGTTTACCTGATGTTAATCGGGTCTTGATTCGCTTGACGCTGCTG,1.12
17,CCGATTAACATCAGGGATTTACCTGATGTTAATCGGGTCTTGATTCGCTTGACGCTGCTG,4.76
18,CCGATTAACATCAGGCCACCCCCTGATGTTAATCGGGTCTTGATTCGCTTGACGCTGCTG,3.91
19,CCGATTAACATCACGGGACTTCCTGATGTTAATCGGGTCTTGATTCGCTTGACGCTGCTG,5.89
20,CCGATTAACATCAGGGTTTTCCATGATGTTAATCGGGTCTTGATTCGCTTGACGCTGCTG,2.55

row,Sequence,binding signal [z-score]
1,CCGATTAACATCAGGGCTTTACCTGATGTTAATCGGGTCTTGATTCGCTTGACGCTGCTG,1.07
2,CCGATTAACATCAAGGGCATTCCTGATGTTAATCGGGTCTTGATTCGCTTGACGCTGCTG,1.84
3,CCGATTAACATCAGGGCGTCCCCTGATGTTAATCGGGTCTTGATTCGCTTGACGCTGCTG,6.5
4,CCGATTAACATCAGGGGTTTACCTGATGTTAATCGGGTCTTGATTCGCTTGACGCTGCTG,5.65
5,CCGATTAACATCAACCCCCGGCTTGATGTTAATCGGGTCTTGATTCGCTTGACGCTGCTG,4.17
6,CCGATTAACATCAATGGGATTCCTGATGTTAATCGGGTCTTGATTCGCTTGACGCTGCTG,1.54
7,CCGATTAACATCAGGAATCACCCTGATGTTAATCGGGTCTTGATTCGCTTGACGCTGCTG,2.46
8,CCGATTAACATCAGGAACATCCCTGATGTTAATCGGGTCTTGATTCGCTTGACGCTGCTG,1.46
9,CCGATTAACATCACGGGACATACTGATGTTAATCGGGTCTTGATTCGCTTGACGCTGCTG,1.83
10,CCGATTAACATCACGGAAGTCCCTGATGTTAATCGGGTCTTGATTCGCTTGACGCTGCTG,5.31
11,CCGATTAACATCAAAAAAATACCTGATGTTAATCGGGTCTTGATTCGCTTGACGCTGCTG,1.95
12,CCGATTAACATCAAGCAATTCCCTGATGTTAATCGGGTCTTGATTCGCTTGACGCTGCTG,3.2
13,CCGATTAACATCAGGCGTCCCCCTGATGTTAATCGGGTCTTGATTCGCTTGACGCTGCTG,5.61
14,CCGATTAACATCACGGAAAACCCTGATGTTAATCGGGTCTTGATTCGCTTGACGCTGCTG,2.23
15,CCGATTAACATCAGGGAACTACATGATGTTAATCGGGTCTTGATTCGCTTGACGCTGCTG,1.52
16,CCGATTAACATCAGGCGAGTCCCTGATGTTAATCGGGTCTTGATTCGCTTGACGCTGCTG,3.13
17,CCGATTAACATCAGGGGATCCCATGATGTTAATCGGGTCTTGATTCGCTTGACGCTGCTG,7.15
18,CCGATTAACATCAGGAAAAACCCTGATGTTAATCGGGTCTTGATTCGCTTGACGCTGCTG,4.35
19,CCGATTAACATCAGGGGGTCTACTGATGTTAATCGGGTCTTGATTCGCTTGACGCTGCTG,4.22

# From PMC5700166
